# Laboratory results taken from ChEMBL document CHEMBL4513216, “Probing the Open Global Health Chemical Diversity Library for Multistage-Active Starting Points for Next-Generation Antimalarials” (ACS Infect Dis, 2020).
# Screen size: about 69,000 compounds; about 8,600 (12%) showed an effect of 50% or more. The list comes from a sample in which strong results are over-represented; it also holds similar structures and randomly drawn compounds.
# Test system: Plasmodium berghei
# Experiment: Screen against P. berghei liver stage (PbLuc), transformed with Luciferase, at 10uM
# Assay type: functional, HepG2
# Settings: tested at 10 uM
row,SMILES,INHIBITION
1,Cc1ccc(C(=O)NCCC2CN(c3cnn(C)c(=O)c3)CCO2)s1 (configuration not stated),24.7%
2,Cc1nc[nH]c1-c1nccn1-c1ccc(C(N)=O)c(N2CCCC2)c1,50.5%
3,Cc1cc(C)n(CC2CN(Cc3cc(C)on3)CCO2)n1 (configuration not stated),16%
4,c1cnn(CCNCc2cnc(N3CCCC3)nc2)c1,-1.04%
5,CC(C)[C@H]1CN(c2ccncc2)C[C@@H]1NC(=O)C1(C#N)CCOCC1,10.9%
6,CN(C)C(=O)COC1COC2(CCN(CC3CC3)CC2)C1 (configuration not stated),37.6%
7,Cc1nc(CN2CCCN(Cc3nccn3C(C)C)CC2)no1,29.7%
8,CC(Cn1cncn1)NCc1csc2c1CCCC2 (configuration not stated),51.1%
9,Cc1cc(-c2cnc(N3CCNC(=O)C3)nc2-c2ccncc2)on1,50.8%
10,CC1CN(C)c2ccccc2N(C(=O)c2c[nH]c(C(C)C)n2)C1 (configuration not stated),29.6%
11,CC1CCN(C(=O)c2cc(NC(=O)c3ccccc3)n(C)n2)CC1,26.4%
12,O=S1(=O)CCN(CCCc2ccc(Cl)cc2)CC1,15%
13,CNc1nc(C2CCCN2C(C)=O)nc2c1CN(CCO)CC2 (configuration not stated),11.5%
14,Cc1noc2nc(C3CCN(CC4=CCCOC4)CC3)cc(C(F)F)c12,39.8%
15,Cn1nc(C(=O)NC2CCCCC2)cc1NC(=O)C1CC1,53.5%
16,Cc1cc(S(=O)(=O)N2C[C@H](C3CC3)[C@@H](N)C2)c(C)s1,1.71%
17,Cc1ccc(CNC2CC3(CCN(CCO)CC3)c3ccccc32)s1 (configuration not stated),60.2%
18,c1cc(CN2CCC3(CC2)CC(N2CCCC2)CO3)co1 (configuration not stated),-4.82%
19,CCC[C@@H]1CN(Cc2c[nH]nc2-c2ccc(F)cc2)C[C@H]1NS(C)(=O)=O,27.4%
20,CN1CCC(c2nccnc2Nc2cnccn2)CC1,9.98%
21,Cc1nc(CN2C[C@@H](NC(=O)C3CCC3)[C@H]3COC[C@H]32)cs1,-10.5%
22,c1cc2c(cc1CSCc1noc(C3CC3)n1)OCCO2,74.3%
23,COCCCN1C(=O)CC[C@H]2CN(c3ccnc4ccccc34)CC[C@H]21,63.9%
24,COc1cc(C(=O)Nc2nc(C)no2)cc(Cl)c1OC,77%

row,SMILES,INHIBITION
1,CC(C)c1nnc(NC(=O)NC2CCOc3ccccc32)s1 (configuration not stated),32.2%
2,CCc1cnc(NCCS(=O)(=O)CC(C)C)nc1,53.7%
3,Cn1ccnc1C(=O)N1CCC2(CCN2CC2CC2)C1 (configuration not stated),13.7%
4,NC(=O)N1CCC2(CCN(Cc3cccc(F)c3)CC2)CC1,-13.2%
5,Cc1cccc(C(=O)N2CC(=O)N(c3ccccc3Cl)CC2C)n1 (configuration not stated),28.2%
6,Cc1nc(C(=O)N(C)CC(F)(F)C(F)(F)F)c2ccccn12,3.03%
7,Cc1nnc(N2C[C@H](C(=O)NCC3CC3)[C@@H]3CCO[C@@H]3C2)s1,-19.7%
8,Cn1cc(CC2CC(=O)N(Cc3ccccc3OC(F)F)C2=O)cn1 (configuration not stated),33.1%
9,CCS(=O)(=O)N1CC[C@H]2O[C@H](c3nc(C)no3)CC[C@H]21,18.2%
10,Fc1ccc(C(NCc2nnc(-c3ccco3)o2)C2CCC2)cc1 (configuration not stated),82.3%
11,Cn1cccc1C(=O)COc1ccc(S(N)(=O)=O)cc1,-55.3%
12,COCCN1CCC(CN(CC2CCCO2)C(=O)CNC(C)=O)CC1 (configuration not stated),50.2%
13,COc1cc2cc(C(=O)NCCC(=O)O)n(C)c2c(OC)c1OC,11%
14,COCc1cc(N2CCN(Cc3ccncc3)CC2)n2nccc2n1,48.5%
15,COc1cc2c(cc1CNC(=O)C(C)n1ccnc1C(C)C)OCCO2 (configuration not stated),42.3%
16,Cn1ncc(C(=O)N2CCN(S(C)(=O)=O)CC2)c1Cl,-10.95%
17,Cc1ccc(C(=O)N2CCC3(CC2)COC(COc2cccnc2)C3)o1 (configuration not stated),3.69%
18,CCCN(CCc1ccccn1)C(=O)Cn1cc(C)cn1,78.8%
19,CC(C)c1csc(C2CCCN(C(=O)c3ncccn3)C2)n1 (configuration not stated),31.9%
20,CCOC[C@@]12CCC[C@@H]1CN(C(=O)COc1ccccc1OC)C2,10.4%
21,CS(=O)(=O)NCCn1ccc(-c2cccs2)n1,22.5%
22,COc1cccc(C(=O)N2CCCC(C(=O)CCc3ccccc3)C2)c1 (configuration not stated),65%
23,CN(Cc1ccco1)Cc1cncc2c1CCN(c1ncccn1)C2,37%
24,Cn1cc(CN2CCOCC3(C2)CN(c2ccccc2)C(=O)CO3)cn1 (configuration not stated),17.1%

row,SMILES,INHIBITION
1,COc1ccc(-c2nc(CN3CC(n4cc(C)cn4)C3)no2)cc1,90.1%
2,O=C(Cc1cn2ccccc2n1)N1CCCC(n2cccn2)C1 (configuration not stated),21.5%
3,CCCn1nccc1NC(=O)CN1CCCC1Cn1cc(C)cn1 (configuration not stated),42.3%
4,Cc1ccc(C)c(C(=O)N2CCOC(CCN(C)C)C2)c1 (configuration not stated),37.6%
5,CCN1C(=O)CCCC12CCCN(C(=O)c1cnccn1)C2 (configuration not stated),27.4%
6,Cc1ccc(CN2CCC[C@@H]3CN(C(=O)c4ccco4)C[C@@H]32)s1,-2.25%
7,Cc1ccc(CN2CCOC3(CCN(C(=O)N4CCCC4)CC3)C2)cc1,15.7%
8,O=C(c1n[nH]cc1Cl)N1CCOCC1,39.1%
9,O=C(CCc1cccs1)N1CCCC(N2CCNC2=O)C1 (configuration not stated),11.6%
10,CCOc1cc(C)nc(N2CCN(Cc3nccn3CC)CC2)n1,50.8%
11,O=C(c1cnc(-c2noc3cc(N4CCCC4)ccc23)s1)N1CCCC1,8.31%
12,Cc1cccc(C)c1NC(=O)c1n[nH]c(-n2cnnc2)n1,19.6%
13,CN(C)C(=O)[C@@]12CCO[C@@H]1CCN(Cc1ccc3c(c1)OCO3)C2,76.2%
14,CN(Cc1n[nH]c2c1CCC2)C(=O)c1cc(-c2cccn2C)n[nH]1,-7.53%
15,CNC(=O)c1ccc(C(=O)N2CCCC(n3nc(C)cc3C)C2)cn1 (configuration not stated),-11.9%
16,Cc1ccc(CN(C(=O)c2cccc(NC(N)=O)c2)C2CC2)o1,17.9%
17,COC(=O)CCN(CC1CCOC1)C1CC1 (configuration not stated),43.9%
18,CS(=O)(=O)c1ccc(CNc2nccc(C(F)(F)F)n2)cc1,-33.9%
19,CCOC(=O)CC1CCCCN1C(=O)c1cc(C)on1 (configuration not stated),17.5%
20,Cc1cccc(-c2nc3cc(S(=O)(=O)N4CCCC4)ccc3n2C)n1,-7.53%
21,CCNC(=O)N1CC2=CC(C)(C)COc3ccc(OC)c(c32)C1,22.2%
22,CN1Cc2ccccc2CC2(CCN(C(=O)N3CCOCC3)CC2)C1=O,26.5%
23,CN(C)c1cc2c(nn1)CCN(C(=O)Cc1ccc3c(c1)CCC3)C2,5.8%
24,Cc1ccccc1CN1CCCN(C(=O)c2ccn(C)c(=O)c2)CC1,-7.46%
